Compound activity: PubChem, National Center for Advancing Translational Sciences (NCATS)
Rows were chosen to be rich in hits. Some 0.92% of all compounds tested hit in one or more screens of this group.
NS1 inh: influenza NS1 inhibition; Potency, µM (highest dose often 46.1 µM); 270,000 compounds, 0.4% hits; calls by dose curve; also: actives are rising curves; nearly all actives have a fitted effect of over 50% in size
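In this qHTS, NS1 from influenza A is expressed in budding yeast, where it slows growth. Cells are switched from glucose to 2% galactose medium (pH 6.0, -URA), treated with compound, and growth recovery is read at OD600.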
AMA1-RON2 inh: AMA1-RON2 (P. falciparum) interaction inhibition. 360,000 compounds, 0.2% hits. Potency, µM (series often up to 58.2 µM), most hits filed as inhibitors. AlphaScreen AMA1-biotinylated RON2 peptide binding. AID 720542; also: nearly all actives have a fitted effect of over 45% in size
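AMA1 (3D7) with his tag at 25 nM final met compounds first, then biotinylated RON2 peptide at 25 nM; detection used donor plus acceptor beads, 10 µg/mL apiece, read by AlphaScreen after 30 min at room temperature.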
Tb PYK inh: T. brucei pyruvate kinase inhibition | Q57TT1 | TbPYK enzyme, Kinase-Glo Plus ATP luminescence, 45 min | 410,000 compounds, 0.12% hits | AID 624173 | Potency, µM (titrated, usually from 76.8 µM), actives largely listed as inhibitors; also: nearly all actives have a fitted effect of over 50% in size
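Quantitative HTS: titrated library compounds versus trypanosomal pyruvate kinase in TEA buffer (pH 7.2) containing KCl, MgCl2, BSA and Tween-20. Reactions were initiated with ADP, 130 uM final. Kinase-Glo Plus luminescence was read after 45 min at RT.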
LmPK inhibitor: blocks Leishmania mexicana pyruvate kinase activity | purified LmPK, Kinase-Glo ATP luminescence, 1 h | Q27686 | Potency, µM (highest dose often 57.5 µM), actives largely listed as inhibitors | 290,000 compounds, 0.37% hits | AID 1721
Target sequence (Q27686 whole entry, looked up): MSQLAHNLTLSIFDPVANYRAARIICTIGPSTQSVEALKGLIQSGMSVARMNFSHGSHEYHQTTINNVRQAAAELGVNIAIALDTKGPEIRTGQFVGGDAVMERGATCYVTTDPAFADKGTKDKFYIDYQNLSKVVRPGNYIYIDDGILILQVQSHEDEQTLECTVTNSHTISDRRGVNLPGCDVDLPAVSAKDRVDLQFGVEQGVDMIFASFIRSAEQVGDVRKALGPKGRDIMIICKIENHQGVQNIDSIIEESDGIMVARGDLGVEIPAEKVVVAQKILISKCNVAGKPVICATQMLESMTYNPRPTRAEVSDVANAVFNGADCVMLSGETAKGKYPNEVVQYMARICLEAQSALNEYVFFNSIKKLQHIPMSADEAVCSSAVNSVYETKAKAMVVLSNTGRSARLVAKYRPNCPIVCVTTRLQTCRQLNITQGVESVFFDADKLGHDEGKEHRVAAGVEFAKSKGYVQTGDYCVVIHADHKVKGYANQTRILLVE
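In 50 mM imidazole pH 7.2 with 7 mM MgCl2, LmPK (0.1 nM) turned over PEP (0.5 mM) and ADP (0.1 mM) for 1 h at room temperature. Luciferase read-out of ATP.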
RE007 growth inh: less growth of the S. pombe RE007 Vpr strain; S. pombe RE007 Vpr strain, BacTiter-Glo ATP luminescence, 24 h; Potency, µM (top dose mostly 92.2 µM), actives largely listed as inhibitors; 360,000 compounds, 0.21% hits; AID 651644; active = well fitted falling curve with a large enough effect; inconclusive = small, poorly fitted or top-dose-only effect; inactive = no such curve, though single readings can be large or run the other way; also: nearly all actives have a fitted effect of over 50% in size
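Fission yeast RE007 carrying one integrated HIV-1 vpr copy, seeded at OD 0.01 in PMG+AL medium with 23 nL pinned compound. Grown 24 h at 30 degrees; viability read by BacTiter-Glo luminescence after 5 min.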
Flu NS1 inh: validation of influenza NS1 protein function inhibitors | shares compounds with NS1 inh | influenza NS1 function cell assay, 15-point titration | activity change, negative = inhibition, % at 32.9 µM | 1,400 tested, under 10 active | AID 492980; calls by dose curve
Flu PR8 replic: reduces influenza A/PR/8/34 replication in MDCK cells | shares compounds with NS1 inh | MDCK infected influenza A/PR/8/34, virus titer TCID50; hits give low values | virus titer (log TCID50), log10 TCID50 at 5 µM | 95 compounds, 30% hits; call rule not given here
Of the large screens only hits and unclear results are named; the others gave an inactive call (follow-up assays come after a bar, where shown). Unless noted, calls follow the shape of the dose curve; as a rule, active = well fitted curve in the direction sought with a large enough effect; inconclusive = small, poorly fitted or top-dose-only effect, or another doubt; inactive = no such curve, though single readings can be large; an effect the other way counts as inactive or inconclusive.

Cc1nc(Nc2nc(CSc3nc4ccccc4[nH]3)cc(=O)[nH]2)nc2ccccc12	NS1 inh 14µM | Flu NS1 inh inactive
COc1ccc(C(=O)Oc2cc(N)n(S(=O)(=O)c3ccc(C)cc3)n2)cc1	none
C[C@@H](C(=O)Nc1ccc2ccccc2c1)[C@H]1C[C@]1(C)[C@H](NC(=O)c1cccnc1)c1ccccc1	NS1 inh 14µM | Flu NS1 inh inactive | Flu PR8 replic inactive
Cc1ccc(CC(=O)Nc2ccc(S(=O)(=O)N3CCOCC3)cc2)cc1	NS1 inh inconclusive | Flu NS1 inh inactive
N#C/C(=C\c1c[nH]c2ccccc12)C(=O)Nc1ncc(Cc2ccc(Cl)cc2Cl)s1	NS1 inh 11µM | Flu NS1 inh inactive
Cc1cc(C(=O)COc2cccnc2[N+](=O)[O-])c(C)n1-c1ccccc1F	NS1 inh inconclusive | Flu NS1 inh inactive
COc1ccccc1NC(=O)c1c(-c2ccc(C)cc2)nnc2ccccc12	none (no result: NS1 inh, AMA1-RON2 inh, LmPK inhibitor, RE007 growth inh)
CO[C@H]1C[C@@H]2CC[C@@H](C)[C@@](O)(O2)C(=O)C(=O)N2CCCC[C@H]2C(=O)O[C@H]([C@H](C)C[C@@H]2CC[C@@H](O)[C@H](OC)C2)CC(=O)[C@H](C)/C=C(\C)[C@@H](O)[C@@H](OC)C(=O)[C@H](C)C[C@H](C)/C=C/C=C/C=C/1C	none (no result: NS1 inh, AMA1-RON2 inh, LmPK inhibitor, RE007 growth inh)
Cc1cc(C)nc(SCc2nnc(SCC(=O)Nc3nc(-c4ccccc4)cs3)n2C)n1	none
Cn1cccc1Cc1nnc(SCC(=O)Nc2ccccc2F)n1CCc1ccccc1	NS1 inh 7.1µM | Flu NS1 inh inactive
CCCCC1=CC2=CC(=O)C(C)(OC(=O)CC)C(=O)C2=CN1CCc1ccccn1 (stereo unspecified)	NS1 inh inconclusive | Flu NS1 inh inactive
Cc1cc(C)nc(OC(C(=O)O)C(OCCC(C)C)(c2ccccc2)c2ccccc2)n1 (stereo unspecified)	NS1 inh 2.5µM | Flu NS1 inh inactive
COc1ccccc1NC(=O)c1ccc(-c2nc(COc3ccc(C)cc3)c(C)o2)cc1	none (no result: NS1 inh, AMA1-RON2 inh, LmPK inhibitor, RE007 growth inh)
O=[N+]([O-])c1ccccc1NCc1c(O)ccc2ccccc12	NS1 inh 8.9µM (no result: RE007 growth inh) | Flu NS1 inh inactive
CN(C)c1ccccc1C(=O)c1ccccc1N(C)C	NS1 inh 8.9µM | Flu NS1 inh inactive
c1ccc(-n2cnc3cc(NCc4ccncc4)ccc32)cc1	NS1 inh inconclusive | Flu NS1 inh inactive
COc1ccc(-n2cnnc2SCC(=O)c2ccc(S(=O)(=O)N3CCOCC3)cc2)cc1	NS1 inh 1.8µM | Flu NS1 inh inactive
CC(=O)Nc1ccc(Nc2ncnc3ccccc23)cc1	NS1 inh inconclusive (no result: AMA1-RON2 inh, Tb PYK inh, RE007 growth inh) | Flu NS1 inh inactive | Flu PR8 replic inactive
CCN(Cc1ccccc1)C(=O)Cn1c(=O)n(-c2ccc(C)c(C)c2)c(=O)c2c(C)c(C)sc21	none (no result: NS1 inh, AMA1-RON2 inh, LmPK inhibitor, RE007 growth inh)
O=C(C(=O)c1ccc(O)c(O)c1)c1ccc(O)c(O)c1	none (no result: NS1 inh, LmPK inhibitor)
O=C(Nc1cccc(-c2nc3ccccc3s2)c1)c1ccc2c(c1)OCO2	none
O=C(Cn1cnc2c(oc3ccccc32)c1=O)NCCc1ccccc1	NS1 inh 5µM (no result: LmPK inhibitor) | Flu NS1 inh inactive
CSc1ncc(Cl)c(C(=O)Nc2ccc(S(=O)(=O)N3CCC(C)CC3)cc2)n1	none (no result: NS1 inh, AMA1-RON2 inh, LmPK inhibitor, RE007 growth inh)
COc1ccc(CN2CCN(S(=O)(=O)c3ccc(NC(C)=O)cc3)CC2)cc1	NS1 inh inconclusive, AMA1-RON2 inh inconclusive | Flu NS1 inh inactive
CCN(c1cc(C)cc(C)c1)S(=O)(=O)c1nnc(NC(=O)C2CCCCC2)s1	none (no result: NS1 inh, AMA1-RON2 inh, LmPK inhibitor, RE007 growth inh)
C/C(CCc1oc2ccccc2c1-c1ccc(C)o1)=N/O	none
Cc1ccc(S(=O)(=O)c2cnc(SCC(=O)Nc3cccc(Cl)c3)nc2N)cc1C	none (no result: NS1 inh, AMA1-RON2 inh, LmPK inhibitor, RE007 growth inh)
NC(=[SH+])N=N/C=C1/C=CC=CN1.O=S(=O)(O)O.[Fe]	none (no result: AMA1-RON2 inh, Tb PYK inh, LmPK inhibitor, RE007 growth inh)
O=C(Nc1ccc(-c2nc3ccccc3[nH]2)cc1)c1ccc2c(c1)OCO2	AMA1-RON2 inh inconclusive
C[C@H](NC(=O)c1nc[nH]c1C(=O)N[C@@H](CCCCNC(=O)OC(C)(C)C)C(=O)OC(C)(C)C)C(=O)OCc1ccccc1	NS1 inh 10µM | Flu NS1 inh inactive
CN(C)S(=O)(=O)c1ccc(NC(=O)CSc2nc3ccccc3n2-c2ccccc2)cc1	NS1 inh 10µM | Flu NS1 inh inactive
CCOC(=O)N1CCN(c2c(NCCCN(CC)Cc3ccccc3)c(=O)c2=O)CC1	NS1 inh 1µM | Flu NS1 inh inactive
Cc1ccnc(OC(C(=O)O)C(OCc2ccccc2)(c2ccccc2)c2ccc(C(F)(F)F)cc2)n1 (stereo unspecified)	NS1 inh inconclusive | Flu NS1 inh inactive
COc1cc(C2NC(C(=O)O)Cc3c2[nH]c2ccccc32)cc(OC)c1OC (stereo unspecified)	none
CCN1C(=O)c2ccccc2S(=O)(=O)c2ccc(C(=O)NCc3ccccc3)cc21	none (no result: NS1 inh, AMA1-RON2 inh, LmPK inhibitor, RE007 growth inh)
Cn1c(=O)cc(OCCCC(=O)NCCCN2CCN(Cc3ccccc3)CC2)c2ccccc21	NS1 inh 3.5µM | Flu NS1 inh inactive
COCCCNC(=O)Cn1c(=O)n(-c2cccc(C)c2)c(=O)c2c1c1cc(C)ccc1n2C	none (no result: NS1 inh, AMA1-RON2 inh, LmPK inhibitor, RE007 growth inh)
Cc1ccc(-n2c(SCC(=O)Nc3cccc(S(=O)(=O)NC4=NCCCCC4)c3)nc3ccccc3c2=O)cc1	none
C[C@@H](C(=O)Nc1ccc2ccccc2c1)[C@@H]1C[C@@]1(C)[C@@H](NC(=O)c1ccccc1)c1ccccc1	NS1 inh 13µM | Flu NS1 inh inactive | Flu PR8 replic inactive
COc1ccc(C2=Nc3cccc4cccc(c34)N2)cc1	NS1 inh 3.5µM | Flu NS1 inh inactive
C=CCn1c(-c2cccc(Cl)c2)n[nH]c1=S	Tb PYK inh inconclusive, LmPK inhibitor inconclusive
CCCC(CCC)C(=O)OC1C[C@H]2CC[C@@H](C1)[N+]2(C)C (stereo partly specified)	NS1 inh inconclusive | Flu NS1 inh inactive
Cc1onc(-c2ccccc2)c1C(=O)Nc1cccnc1	NS1 inh 6.3µM | Flu NS1 inh inactive
O=C(CN1C(=O)/C(=C\C=C\c2ccccc2)SC1=S)Nc1ccc(F)cc1	NS1 inh 18µM | Flu NS1 inh inactive
CC(CSC(=O)c1ccccc1)C(=O)N1CC(Sc2ccccc2)CC1C(=O)O (stereo unspecified)	none (no result: NS1 inh, AMA1-RON2 inh, LmPK inhibitor, RE007 growth inh)
CCn1c(=O)n(CC)c2cc(N3CCCCC3)c(NC(=O)Nc3ccccc3Cl)cc21	none (no result: NS1 inh, AMA1-RON2 inh, LmPK inhibitor, RE007 growth inh)
COc1ccc(NC(=S)Nc2ccc(S(=O)(=O)N3CCCCC3)cc2)cc1	none (no result: NS1 inh, LmPK inhibitor)
